The list is not random: actives were taken first. Their share in the collection is about 7.9%.
HCV inhibitor = qHTS Assay for Inhibitors of Hepatitis C Virus (HCV); Huh7.5.1 HCVcc-Cre infection, luciferase reporter, 44 h; Potency, µM (series often up to 41.8 µM), most hits filed as inhibitors; 3.4% of 340,000 active; active = well fitted inhibition curve with a large enough effect; inconclusive = small, poorly fitted or top-dose-only effect, or another doubt; inactive = no such curve, though single readings can be large or run the other way
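Cells (1,000/well) were plated 4 h before compound, then infected with HCVcc-Cre virus (~0.5 moi). After 44 h further culture, infection was read as luciferase luminescence following a 15 min substrate incubation at room temperature.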
MARV entry inh = qHTS for inhibitors of binding or entry into cells for Marburg Virus. Potency, µM (doses to about 37.8 µM), hits mostly inhibitors. Marburg virus pseudotyped entry inhibition, cell reporter. 1.8% of 300,000 active; calls by dose curve; tested in HEK293 cells
HCMV antiviral = qHTS Assay for inhibitors of the human cytomegalovirus (HCMV); AID 1259415, 2018; 4.5% of 410,000 active; HFF cells, HCMV-luciferase reporter, 72 h; active compounds read low; activity change, negative = inhibition, % at 57.5 µM; in the data active = activity change below about -60%; inconclusive = no clear call, values can overlap the other calls; inactive = above about -39%
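Two compound doses tested in HFFs infected with HCMV-luciferase, MOI 1 PFU/cell, 72 h at 37C. Lysate luminescence read with OneGlo; data normalized against buffer-only and 10uM Salinomycin inhibitor controls.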
FMDV antiviral = High Throughput Screening for Foot and Mouth Disease Virus Antivirals | Potency, µM (titrated, usually from 57.9 µM), usual class: inhibitors | 1.2% of 410,000 active | FMDV antiviral cell-based qHTS; calls by dose curve; tested in HEK293T cells; note: read-out not given here; nearly all actives have a fitted effect of over 45% in size
LASV entry inh = qHTS for Inhibitors of binding or entry into cells for Lassa Virus | Potency, µM (highest dose often 37.9 µM), hits mostly inhibitors | 1.2% of 300,000 active | Lassa virus pseudotype entry inhibition, cell reporter | AID 540256, 2011; calls by dose curve; tested in HEK293 cells; note: nearly all actives have a fitted effect of over 50% in size
Hits are given with their value; 0 = inactive; ? = inconclusive; - = no result shown.

SMILES	HCV inhibitor	MARV entry inh	HCMV antiviral	FMDV antiviral	LASV entry inh
COc1ccc(CCN2C(=O)CCC2(C)c2nnnn2-c2ccc3c(c2)OCCO3)cc1OC (stereo not drawn)	-	-	-83	0	-
COc1ccccc1CNC(=O)COC(=O)c1n[nH]c2ccccc12	?	0	0	?	?
COc1ccc(S(=O)(=O)N2c3ccccc3OCC2c2ccccc2)cc1 (stereo not drawn)	?	?	?	12.6µM	0
COc1cc2[nH]c(=O)n(Cc3ccc(C(=O)N4CCC(N5CCCCC5)CC4)cc3)c(=O)c2cc1OC	0	-	-	0	-
CCC(C)(C)NC(=O)CN(C(=O)CCC(=O)Nc1nccs1)c1ccc2c(c1)OCCO2	0	0	0	0	0
COc1ccc(NC(=O)c2ccc(S(=O)(=O)N3CCCCC3)cc2)cc1OC	?	-	0	0	-
O=C(Nc1cccc(-c2cn3ccccc3n2)c1)c1cccc(Cl)c1	11.2µM	?	0	?	?
Cc1ccc(F)cc1NC(=O)CSc1nc(-c2cccs2)cc(C(F)(F)F)n1	-	0	-76	0	0
CC(/C=C1\SC(=S)N(CCC(=O)Nc2ccc(O)cc2)C1=O)=C\c1ccccc1	7.9µM	?	?	0	?
CC(C)Cc1nc(N2CCN(C(=O)c3ccco3)CC2)c(C#N)c2c1CCC2	?	?	0	25µM	?
c1cn(CCCNc2ncnc3sc4c(c23)CCC4)cn1	0	0	?	0	0
COc1cc2[nH]c(=O)n(Cc3ccc(C(=O)N4CCN(c5ccc(Cl)cc5)CC4)cc3)c(=O)c2cc1OC	-	?	0	25.1µM	0
CN1CCN(C(=O)Nc2ccc3c(c2)N(C)C(=O)c2ccccc2S3)CC1	?	?	?	0	0
Cc1ccc(-n2cc(CN3CCC(O)(c4ccccn4)CC3)c(-c3ccc(F)cc3)n2)cc1	?	3.98µM	?	0	?
O=C(CCCN1C(=O)/C(=C\c2ccccc2)SC1=S)Nc1ccc(O)cc1	?	?	-96	0	?
CC(=O)N1CCN(c2nc(CC(C)C)c3c(c2C#N)CCC3)CC1	?	0	0	0	?
S=C(NN=C(c1ccccc1)c1ccccn1)N(Cc1ccccn1)Cc1ccccn1	1.26µM	0.631µM	-97.0	0	?
Cc1cc(C)c(CN2CCN(C(=O)Cn3cnc(C(=O)Nc4ccc(C)c(C)c4)n3)CC2)c(C)c1	?	0	-101.7	?	-
Fc1ccc(-n2c(-c3cccs3)nc3nc4ccccc4nc32)cc1	0	0	0	0	0
CCCn1c(CC)nc([N+](=O)[O-])c1S(=O)(=O)c1ccccc1	13µM	?	0	13µM	?
Cc1ccsc1C(=O)N(Cc1cc2cc3c(cc2nc1N1CCOCC1)CCC3)CC1CCCO1 (stereo not drawn)	-	-	-	0	-
COCc1ccc([C@@H]2C[C@H]3CN(Cc4ccccc4C)C(=O)[C@]34CCCN24)o1	0	-	0	0	-
COc1ccc(NS(=O)(=O)c2cc(NC(=O)c3ccccc3F)ccc2N2CCCC2)cc1	?	?	?	0	?
Cc1conc1NC(c1cccs1)c1ccc2cccnc2c1O (stereo not drawn)	-	0	-	-	-
C=CCN(c1ccccc1)S(=O)(=O)c1cccc(C(=O)Nc2ncccc2C)c1	0	?	?	0	0
SMILES	HCV inhibitor	MARV entry inh	HCMV antiviral	FMDV antiviral	LASV entry inh
COC(=O)c1ccc2nc(-c3ccc(Cl)cc3)c(Cc3cccc(Cl)c3)n2c1	-	-	0	0	-
COc1cccc(-c2ccnc(-n3ncc(C(=O)N(C)CCc4ccccn4)c3C)n2)c1	-	-	-	0	-
O=C(c1ccc2c(=O)n(-c3ccccc3)c(=O)[nH]c2c1)N1CCCCC1	0	0	-66.0	-	0
COc1ccc(CC(=O)Nc2ccc(-c3cn4ccccc4n3)cc2)cc1	?	0	0	0	?
O=C(CCCC(=O)N/N=C\c1ccccn1)N/N=C\c1ccccn1	0	0	0	0	0
N#Cc1c(N2CCN(C(=O)c3ccco3)CC2)nc(-c2ccccc2)c2c1CCCC2	?	?	-78	?	?
CCCCNc1ncnc2sc3c(c12)CCN(CCC)C3	?	-	-62	0	-
COc1ccc(NC(=O)CS(=O)c2ccc(F)cc2)cc1 (stereo not drawn)	0	0	0	0	0
Cc1nc2ccccn2c1C(=O)CSc1ccccc1Cl	?	?	-65.7	25.1µM	0
Cc1ccccc1Nc1c(-c2cccnc2)nc2ccc(Cl)cn12	-	?	0	0	0
COC(=O)c1cc(CNC(=O)c2ccc3ccccc3n2)cc(NC(=O)c2cccc(OC)c2)c1	-	-	-	0	-
c1ccc2c(c1)OCC(c1csc3ncnc(N4CCOCC4)c13)O2 (stereo not drawn)	0	0	-60.0	-	0
COc1cc(-c2nc(-c3cccc(Cl)c3)c(-c3ccccc3)[nH]2)cc(OC)c1OC	-	?	0	0	?
OCc1cc2c(cn1)[nH]c1ccccc12	-	-	-	0	-
O=C(C=Cc1ccc2c(c1)OCO2)C1CC1	-	-	?	0	-
O=C(COC(=O)c1ccccc1C(=O)c1ccc(Cl)c([N+](=O)[O-])c1)NC1CCCCCC1	12.6µM	4.11µM	-	?	18.3µM
O=[N+]([O-])/C=C/c1ccc2c(c1)OCO2	-	?	-	-	3.26µM
COc1ccc(O)c(O)c1/C=C1\[C@@H](C)CCC2C(C)(C)CCC[C@]12C (stereo partly drawn)	-	-	0	-	-
COc1ccc(OC)c(NC(=O)CCn2c(=S)[nH]c3ccccc3c2=O)c1	0	0	?	0	0
COc1ccc(C(=O)N2CCC3(CC2)CN(C(=O)Nc2cccc(C#N)c2)C3)cc1	-	-	-	0	-
COc1ccc2[nH]c3c(c2c1)CCNC3=O	-	-	0	0	-
CC(=NNC(=S)N(Cc1ccccn1)Cc1ccccn1)c1cnccn1	?	?	-97.9	0	2.82µM
CC(C)NC(=O)C1CCN(C(=O)c2cc3sccc3n2Cc2ccc(Cl)cc2)CC1	-	?	-	15.8µM	-
O=C(NCc1ccccc1CN1CCCC1)c1ccc(Cl)c(S(=O)(=O)N2CCCC2)c1	13µM	?	0	0	0
COc1ccc(NC(=O)C2CCCO2)cc1 (stereo not drawn)	0	?	0	0	0
SMILES	HCV inhibitor	MARV entry inh	HCMV antiviral	FMDV antiviral	LASV entry inh
CCc1cc2c(SCc3ccc(C(=O)OC)o3)ncnc2s1	0	0	0	0	0
CCCn1c(N)c(N(CCOC)C(=O)CSc2c(Cl)cccc2Cl)c(=O)[nH]c1=O	0	-	0	0	-
CN(C)c1nc(N)nc(-c2cccnc2)n1	0	0	0	0	0
Cc1cccc(NC(=O)CSCC(=O)Nc2ccccc2C(=O)NC2CC2)c1	0	0	0	0	0
COc1cc2[nH]c(=S)nc(NC3CCCCCC3)c2cc1OC	?	?	-74.0	?	0
CCC(=O)Nc1ccc(N2CCCCC2)c(C(=O)Nc2ccc(OC)cc2)c1	?	?	-81.5	0	0
CCC(=O)NC(c1cccs1)c1cc([N+](=O)[O-])c2cccnc2c1OC (stereo not drawn)	-	-	-86.5	0	-
COc1ccc(NC(=O)CSc2nc(-c3cccs3)cc(C(F)(F)F)n2)cc1OC	-	-	-69	?	?
Cc1nnnn1/C(=C\c1ccccc1)C(=O)OCC(=O)Nc1cccc(S(=O)(=O)N(C)C)c1	10µM	-	-61.2	14.1µM	-

Source: PubChem (National Center for Advancing Translational Sciences (NCATS))
